Bioassay records from PubChem.
An excerpt weighted towards active compounds, which were near 13% of everything screened.
UCHL1 block = inhibitors of human UCHL1 deubiquitinase. inhibition, % at 20 µM. purified UCHL1, Ub-rhodamine cleavage fluorescence. Ubiquitin carboxyl-terminal hydrolase isozyme L1 (Homo sapiens), P09936. AID 1645859, 2021. hit rate 0.2% among 47,000
Target sequence (P09936 whole entry, looked up): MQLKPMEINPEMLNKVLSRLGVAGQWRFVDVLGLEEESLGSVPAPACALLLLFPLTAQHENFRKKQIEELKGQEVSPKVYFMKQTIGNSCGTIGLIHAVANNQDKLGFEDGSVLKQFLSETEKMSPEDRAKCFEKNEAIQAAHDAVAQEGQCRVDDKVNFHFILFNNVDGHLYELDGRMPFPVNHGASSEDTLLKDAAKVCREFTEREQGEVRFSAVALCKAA
USP8 block = inhibitors of human USP8 deubiquitinase. purified USP8, Ub-rhodamine cleavage fluorescence, 30 min. inhibition, % at 20 µM. hit rate 4.2% among 47,000. AID 1645853, 2021
USP17 block = inhibitors of human USP17 deubiquitinase. Ubiquitin carboxyl-terminal hydrolase 17-like protein 5 (Homo sapiens), A8MUK1. purified USP17, Ub-rhodamine cleavage fluorescence, 3 h. inhibition, % at 50 µM. hit rate 6.5% among 47,000. AID 1645855, 2021
USP7 block = inhibitors of human USP7 deubiquitinase; inhibition, % at 20 µM; Ubiquitin carboxyl-terminal hydrolase 7 (Homo sapiens), Q93009; purified USP7, Ub-rhodamine cleavage fluorescence; hit rate 0.3% among 47,000
USP30 inh = inhibitors of human USP30 deubiquitinase | Ubiquitin carboxyl-terminal hydrolase 30 (Homo sapiens), Q70CQ3 | purified USP30, Ub-rhodamine cleavage fluorescence | inhibition, % at 25 µM | hit rate 5.3% among 47,000 | AID 1645860, 2021
USP10 block = inhibitors of human USP10 deubiquitinase; Ubiquitin carboxyl-terminal hydrolase 10 (Homo sapiens), Q14694; purified USP10, Ub-rhodamine fluorescence, 60 min; inhibition, % at 20 µM; hit rate 1.1% among 47,000
Hits are given with their value; - = inactive; . = not tested or not shown. No stated cut-off is given here; in the data, active means inhibition above about 30%; inactive means the rest.

SMILES | UCHL1 block | USP8 block | USP17 block | USP7 block | USP30 inh | USP10 block
Cc1cccc(NC(=O)Cn2c(-n3nc(C)cc3C)nc3c(c2=O)CCC3)c1 | - | - | 37.3 | - | - | -
CC1CCCN(CCCNC(=O)c2ccc3c(c2)NC(=O)C2CCCN32)C1 (configuration not stated) | - | - | - | - | - | -
O=C(NC1CCCc2ccccc21)c1cnn(-c2ccccc2)c1-n1cccc1 (configuration not stated) | - | - | - | - | 32.2 | -
Cc1ccc(C)c(NC(=O)CSc2nnc(-c3ccccn3)n2Cc2ccco2)c1 | - | - | 39.3 | - | 61.6 | -
COc1ccc2nc(C)cc(OCC(=O)Nc3cc(C)cc(C)c3)c2c1 | - | - | 35.9 | - | - | -
COc1ccc(C(NC(=O)c2nc3n(n2)-c2ccccc2S(=O)(=O)N3)C(C)C)cc1 (configuration not stated) | - | - | 32.9 | - | - | 30.4
COc1cccc(-c2nc(-c3cn(Cc4ccc(C)cc4)nn3)no2)c1 | - | - | - | - | - | -
O=C1CCCC[C@@H]2[C@H](CCN2Cc2ccc3ncccc3c2)N1Cc1ccccc1F | - | 47 | - | - | - | -
O=C(Cc1ccc(Br)cc1)NCc1nnc2c(C(F)(F)F)cc(Cl)cn12 | - | - | - | - | - | -
COc1cc(C(=O)Nc2cccc(C(N)=O)c2)cc2c1OCCO2 | - | - | - | - | - | -
COc1ccc(NC(=O)Cn2c(=O)n(C3CCCCC3)c(=O)c3ccccc32)cc1 | - | - | - | - | - | -
CCc1ccccc1NC(=O)CSc1nnc(-c2cnccn2)n1Cc1ccco1 | - | - | - | - | - | -
CCc1nc(CN2CCOC(C)(C(=O)N3CCOCC3)C2)c(C)[nH]1 (configuration not stated) | - | - | - | - | 30.1 | -
Fc1ccc(-c2[nH]ncc2CN2CCN(c3ccccn3)CC2)cc1 | - | - | - | - | - | -
CCc1ccc(S(=O)(=O)Nc2cnc(N3CCCC3)nc2)cc1 | - | - | - | - | - | -
Cc1nc(C2CCN(Cc3cccc(C#N)c3)CC2)no1 | - | - | - | - | - | -
O=C(c1ccc2occc2c1)N1CCC(S(=O)(=O)c2ccc(-c3ccco3)cc2)CC1 | 51.8 | 78.2 | 52.6 | 51.7 | - | 32.9
CCCc1cc(=O)n2[nH]c(COc3ccccc3)c(-c3ccccc3)c2n1 | - | - | 40.2 | - | 54.9 | 55.3
COc1c(C)c2c(c(O)c1C/C=C(\C)C(O)CC(=O)O)C(=O)OC2 (configuration not stated) | - | - | - | - | 38.0 | -
CC1CC(=O)Nc2cc(S(=O)(=O)Nc3cccc(F)c3)ccc2S1 (configuration not stated) | - | - | - | - | 31 | -
O=C(NCc1ccccc1)c1ccccc1OCc1ccc2c(c1)OCO2 | - | - | 31.0 | - | 34.9 | -
Cn1c(NC(=O)c2ccco2)c(-c2cccs2)c(=O)c2ccccc21 | - | 34.1 | - | - | - | -
Cn1nc(-c2ccccc2F)c2cc(C(=O)NCCc3ccc(S(N)(=O)=O)cc3)sc21 | - | 33 | - | - | 32 | -
O=C(Cc1ccccc1)Nc1ccc2[nH]ncc2c1 | - | 61 | - | - | - | -
O=C(Nc1nc2c(s1)CN(C(=O)/C=C/c1ccco1)CC2)c1cnccn1 | - | - | - | - | - | -
SMILES | UCHL1 block | USP8 block | USP17 block | USP7 block | USP30 inh | USP10 block
CCOC(=O)c1noc2ncnc(N3CCc4ccccc43)c12 | - | - | - | - | - | -
COc1ccccc1-n1c(CNC(=O)c2ccc(S(=O)(=O)N3CCOCC3)cc2)nnc1SCc1ccc(Br)cc1 | - | - | - | - | 36 | -
Cc1cc2nc(N3CCN(C(=O)c4ccccc4)CC3)c3ccccc3n2n1 | - | - | - | - | 33.8 | -
COc1ccc(NC(=O)CS(=O)(=O)c2[nH]c(-c3ccc(C)cc3)nc2-c2ccccc2)cc1Cl | - | - | - | - | 60 | -
COc1ccccc1CC(=O)N1CCC(c2nn(CCN)c3nccnc23)C1 (configuration not stated) | - | - | - | - | 34.6 | -
Cn1nc(-c2nc(-c3ccccc3)no2)c2c1CCN(C(=O)C1CCCC1)C2 | - | - | 64 | - | - | -
COc1ccc(Cn2cnc3c([nH]c4ccc(Br)cc43)c2=O)cc1 | - | - | 61.0 | - | - | -
Cn1c(=O)n(Cc2ccccn2)c(=O)c2cnc(-c3ccc(Cl)cc3)nc21 | - | - | - | - | - | -
CC(=O)Nc1ccc(NC(=O)c2ccccc2-c2nc(-c3cccc(C)c3)no2)cc1 | - | - | - | - | - | -
CC1CCCCN1Cc1nc(Cn2ccn3nc(-c4ccccc4)cc3c2=O)no1 (configuration not stated) | - | - | - | - | - | -
COCCCn1cnc2c([nH]c3ccc(Br)cc32)c1=O | - | - | 65.3 | - | . | -
NS(=O)(=O)c1cccc(NCc2nc3scc(-c4ccccc4)c3c(=O)[nH]2)c1 | - | - | 43 | - | 32 | -
CN1C(=O)c2cc(S(=O)(=O)Nc3cccc(F)c3)ccc2Oc2cccnc21 | - | - | - | - | - | -
COc1ccc(-c2ocnc2C(=O)Nc2cccc(C)c2C)cc1 | - | - | - | - | - | -
O=c1c2[nH]c3ccccc3c2ncn1Cc1cccnc1 | - | - | - | - | - | -
Cc1ccc(NC(=O)CN2c3ccccc3S(=O)(=O)c3ccccc32)c(C)c1 | - | - | - | - | - | -
O=C(CSc1nnc(Cn2cnc3ccccc32)o1)Nc1ccc([N+](=O)[O-])cc1 | - | - | 63 | - | - | -
Cc1ccc(C2=NCCNC3=C2C(c2ccccc2F)N(c2ccccc2)C3=O)cc1 (configuration not stated) | - | - | - | - | 36 | -
O=C(Cc1noc(-c2ccc(F)cc2)n1)Nc1ccccc1 | - | - | - | - | - | -
CC(=O)c1ccc(N2CCN(C(=O)Nc3ccc(-c4noc(C)n4)cc3)CC2)cc1 | - | - | - | - | - | -
Cc1ccc(NC(=O)Cn2c(=O)n(CC(=O)NCc3ccco3)c(=O)c3ccccc32)cc1C | - | - | 63.1 | - | 45.1 | -
COc1ccc(-n2nnc(C(=O)N3CCC4(CC3)OCCO4)n2)cc1 | - | - | - | - | - | -
Cc1cc(C(=O)N2CC[C@@H]3CN(C)S(=O)(=O)[C@@H]3CC2)no1 | - | - | - | - | - | -
